Inconclusive results are not listed. The source made the active and inactive calls. The call rests on the fitted dose curve; in most records, active means well fitted curve in the direction sought with a large enough effect; inconclusive means small, poorly fitted or top-dose-only effect, or another doubt; inactive means no such curve, though single readings can be large; an effect the other way counts as inactive or inconclusive.
Legend:
[1] = molecular target: Glutathione peroxidase 1 (Homo sapiens) (UniProt P07203); assay: Primary qHTS Assay for Inhibitors of Recombinant Selenoprotein Glutathione Peroxidase 1 (GPX1) (AID 1845191); further: nearly all actives have a fitted effect of over 65% in size
Glutathione peroxidase 1 (Homo sapiens), sequence (P07203 whole entry, looked up): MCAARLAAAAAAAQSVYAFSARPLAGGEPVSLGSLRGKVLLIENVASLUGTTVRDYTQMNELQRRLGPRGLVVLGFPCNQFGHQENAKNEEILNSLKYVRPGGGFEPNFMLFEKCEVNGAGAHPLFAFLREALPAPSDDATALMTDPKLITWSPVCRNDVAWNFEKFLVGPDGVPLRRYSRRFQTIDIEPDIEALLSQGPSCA
Method in brief: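 10 nM GPX1 + cpd, 30 min RT; start w/ 1 mM GSH, 0.5 mM cumene hydroperoxide, 0.5 mM NADPH, 100 nM GR, 0.01% BSA; buffer 50 mM Tris-HCl pH 7.5, 2 mM EDTA, 150 mM NaCl; Fl 340/450, 0 & 15 min.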

[2] = molecular target: Phospholipid hydroperoxide glutathione peroxidase GPX4 (Homo sapiens) (UniProt P36969); assay: Primary qHTS Assay for Inhibitors of Recombinant Selenoprotein Glutathione Peroxidase 4 (GPX4) (AID 1845192); further: nearly all actives have a fitted effect of over 65% in size
Phospholipid hydroperoxide glutathione peroxidase GPX4 (Homo sapiens), sequence (P36969 whole entry, looked up): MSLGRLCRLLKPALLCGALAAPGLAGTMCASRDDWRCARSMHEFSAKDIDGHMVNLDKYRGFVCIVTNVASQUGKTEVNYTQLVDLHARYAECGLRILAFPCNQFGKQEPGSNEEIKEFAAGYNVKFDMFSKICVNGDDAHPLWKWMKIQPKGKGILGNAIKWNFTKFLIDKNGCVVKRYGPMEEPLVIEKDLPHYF
Method in brief: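 NADPH consumption, followed by fluorescence at 340/450 nm between 0 and 15 min, reports GPX4 activity via coupled glutathione reductase (100 nM). Enzyme 200 nM was pre-exposed to compound 30 min; 0.5 mM cumene hydroperoxide and 1 mM GSH served as substrates.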

[3] = molecular target: Luciferin 4-monooxygenase (Photinus pyralis) (UniProt P08659); assay: Primary firefly luciferase (FLuc) qHTS assay for identification of artifact compounds. (AID 1845220); further: nearly all actives have a fitted effect of over 60% in size; further: potency means the concentration at half of the fitted maximal effect
Method in brief: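 Compounds sat 15 min at room temperature with 10 uM luciferin and 10 uM ATP (pH 7.6 Tris acetate). Firefly luciferase (10 nM final) was then added, and luminescence was read 5 min later. Data normalized to no-enzyme and DMSO controls were Hill-fitted.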

[4] = tested on: Nanoluciferase (engineered Oplophorus gracilirostris luciferase); assay: Primary Nanoluciferase (NLuc) qHTS assay for identification of artifact compounds. (AID 1845222); further: series mostly up to about 54 µM
Method in brief: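 Luminescence from secreted NLuc (filtered, 1:55-diluted S16 cell medium) read 5 min after Nano-Glo substrate; compounds preincubated 15 min, RT. Hill fits of inhibition normalized to DMSO and no-enzyme.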

[5] = Primary redox qHTS assay for identification of artifact compounds. (AID 1845223)
Method in brief: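 Amplex Red (25 uM) and HRP (250 mU/mL) in HBSS, with compounds for 15 min, then 250 uM DTT for 30 min, room temperature, dark. Fluorescence 525/598 nm read; normalized to DMSO and 10 uM DA3003; Hill fit.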

[6] = Quantitative High-Throughput drug screen in 47 multiple myeloma cell lines against the NCATS MIPE library collection: FR4_PLB cell viability assay (AID 1918924; further: nearly all actives have a fitted effect of over 35% in size; further: potency means the concentration at half of the fitted maximal effect)
Method in brief: (§1)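 Luminescent ATP measurement with CellTiter-Glo gives viability, scaled between DMSO-only wells (100%) and media-only wells (0%). Cells, 500 per well, faced library compounds for 48 hours at 37C.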

[7] = Quantitative High-Throughput drug screen in 47 multiple myeloma cell lines against the NCATS MIPE library collection: Delta47_JCRB cell viability assay (AID 1918925; further: nearly all actives have a fitted effect of over 45% in size; further: potency means the concentration at half of the fitted maximal effect)
Method in brief: (§2)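 We plated 500 myeloma cells per well, pinned in MIPE 4.0 compounds, and incubated for 48 hours at 37C. ATP was then quantified with CellTiter-Glo, with DMSO and media-only wells defining 100% and 0%.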

[8] = Quantitative High-Throughput drug screen in 47 multiple myeloma cell lines against the NCATS MIPE library collection: EJM_DSMZ cell viability assay (AID 1918926; further: nearly all actives have a fitted effect of over 30% in size; further: potency means the concentration at half of the fitted maximal effect)
Method in brief: as §2

[9] = Quantitative High-Throughput drug screen in 47 multiple myeloma cell lines against the NCATS MIPE library collection: AMO1_DSMZ cell viability assay (AID 1918927; further: nearly all actives have a fitted effect of over 30% in size; further: potency means the concentration at half of the fitted maximal effect)
Method in brief: as §2

[10] = Quantitative High-Throughput drug screen in 47 multiple myeloma cell lines against the NCATS MIPE library collection: ARD_JJKsccE7 cell viability assay (AID 1918929; further: potency means the concentration at half of the fitted maximal effect)
Method in brief: as §2

[11] = Quantitative High-Throughput drug screen in 47 multiple myeloma cell lines against the NCATS MIPE library collection: Karpas620_DSMZ cell viability assay (AID 1918959); further: nearly all actives have a fitted effect of over 30% in size; further: potency means the concentration at half of the fitted maximal effect
Method in brief: as §1

[12] = Quantitative High-Throughput drug screen in 47 multiple myeloma cell lines against the NCATS MIPE library collection: KMM1_JCRB cell viability assay (AID 1918960); further: nearly all actives have a fitted effect of over 30% in size; further: potency means the concentration at half of the fitted maximal effect
Method in brief: (§3)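 Myeloma cells at 500 per well in 1536-well format treated with MIPE 4.0 library by pin transfer for 48 h at 37C, 5% CO2. Viability from ATP luminescence (CellTiter-Glo), normalized to DMSO (100%) and media-only (0%) wells.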

[13] = Quantitative High-Throughput drug screen in 47 multiple myeloma cell lines against the NCATS MIPE library collection: ARP1_JJKsccF8 cell viability assay (AID 1918928; further: nearly all actives have a fitted effect of over 40% in size; further: potency means the concentration at half of the fitted maximal effect)
Method in brief: as §3

Measured: Potency

CC(=O)Nc1nc(C)c(-c2ccc(Cl)c(S(=O)(=O)NCCO)c2)s1
active: [6] 13200 nM | [7] 662 nM | [8] 11800 nM | [9] 1320 nM | [10] 418 nM | [11] 6620 nM | [12] 3720 nM
inactive: [1] | [2] | [3] | [4] | [5]

CC1COC2(CCN(c3nc(=O)c4cc(C(F)(F)F)cc([N+](=O)[O-])c4s3)CC2)O1 (configuration not stated)
not listed: [9]
inactive: all other assays above

CNC(=O)c1ccc(-c2cnc3ncc(Cc4ccc5ncccc5c4)n3n2)cc1F
inactive: [1] | [2] | [3] | [4] | [5] | [9] | [12]

O=C(O)CCCc1c[nH]c2ccccc12
not listed: [6] | [9] | [11] | [13]
inactive: all other assays above

CNC(=O)c1ccc(N2C(=S)N(c3cnc(C#N)c(C(F)(F)F)c3)C(=O)C23CCC3)cc1F
inactive: [1] | [2] | [3] | [4] | [5]
active: [6] 14800 nM | [7] 743 nM | [10] 2090 nM | [11] 2350 nM | [12] 2090 nM

COC(=O)Nc1nc2ccc(C(=O)c3ccc(F)cc3)cc2[nH]1
inactive: [1] | [2] | [3] | [4] | [5]
active: [6] 264 nM | [7] 418 nM | [9] 296 nM | [13] 418 nM | [10] 332 nM

CC(C)c1cnn2c(NCc3ccccc3)cc(N[C@@H](CO)[C@H](O)CO)nc12
inactive: [1] | [2] | [3] | [5]
active: [6] 264 nM | [7] 166 nM | [8] 235 nM | [9] 118 nM | [13] 264 nM | [10] 148 nM | [11] 296 nM | [12] 166 nM

COc1ccc(OC)c(-c2nnc3ccc(-c4ccc(OC)c(O[C@@H]5CCOC5)c4)nn23)c1
active: [6] 11800 nM | [7] 9350 nM | [8] 16600 nM | [13] 18700 nM | [12] 8330 nM
inactive: [1] | [2] | [3] | [4] | [5]

CC[C@@]1(O)C(=O)OCc2c1cc1n(c2=O)Cc2cc3cc(O)ccc3nc2-1
active: [6] 1180 nM | [7] 187 nM | [8] 372 nM | [9] 74.3 nM | [13] 418 nM | [11] 1870 nM | [12] 148 nM
inactive: [1] | [2] | [3] | [4] | [5]

O=C(c1cncc(Br)c1)N1CCC(N2CCCC2)CC1
active: [13] 16600 nM
not listed: [8] | [9] | [10]
inactive: all other assays above

CC(C)(O)CCc1ccc(OCc2cc(-c3cccc(OC(F)F)c3)c3ncccc3c2)cc1
active: [3] 13500 nM
inactive: [1] | [2] | [4] | [5] | [10] | [11] | [12]

From PubChem BioAssay (NCATS)
